Measurements from the supplement of paper PMC10646978.
± gives the standard deviation.

What was measured:
Settings in all cases: modulator concentration 10 µM
[1] = system: RAW-Dual (murine macrophage reporter line); assay: NF-kB reporter (SEAP) activity fold change vs agonist alone; higher = enhanced NF-kB activity
How it was run: (§1)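 Compound reached 10 μM final in each well by pin transfer, onto RAW-Dual murine macrophage reporter cells seeded at 50 000 per well in 384-well plates. After 1 hour at 37 °C, the cells were stimulated overnight with a PRR agonist. SEAP in the supernatant was read with QUANTI-Blue at 620 nm absorbance for NF-κB, and Lucia luciferase was read with QUANTI-Luc luminescence for IRF. Each signal was turned into fold change against the mean agonist-only control on the same plate, and two replicate plates were averaged with propagated errors.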

[2] = system: RAW-Dual (murine macrophage reporter line); assay: IRF reporter (Lucia luciferase) activity fold change vs agonist alone; higher = enhanced IRF activity
How it was run: as §1

[3] = system: RAW-Dual (murine macrophage reporter line); assay: viability score (confluency relative to resting cells, overnight) (fraction); higher = more viable, active = viable (0.7 or more)
How it was run: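 In 384-well plates, RAW-Dual macrophages received compound at a final 10 μM overnight. Two confluency masks were then made with IncuCyte software from IncuCyte images of all imaged wells. The viability score is defined as confluency relative to resting cells. Passing the cutoff required both masks to lie above 70% of resting cells.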

[4] = agonist: CpG ODN 1826 0.5 ug/mL

| SMILES | NF-kB reporter [1, 4] | NF-kB reporter ([1]; agonist: LPS 0.1 ug/mL) | NF-kB reporter ([1]; agonist: MPLA […]) | IRF reporter ([2]; agonist: 3'3'-cGAMP 10 ug/mL) | IRF reporter ([2]; agonist: LPS 0.1 ug/mL) | IRF reporter ([2]; agonist: MPLA […]) | viability score [3] |
| --- | --- | --- | --- | --- | --- | --- | --- |
| CC(=O)Nc1nnc(CCS(=O)(=O)c2ccc(Br)cc2)s1 | 0.951 ± 0.054 | 1.05 ± 0.064 | 0.93 ± 0.079 | 0.908 ± 0.032 | 1.46 ± 0.094 | 1.16 ± 0.12 | 1.01 (active) |
| CCc1c(C)[nH]c2c1C(=O)C(CN1CCOCC1)CC2.Cl (stereo not drawn) | 0.108 ± 0.0046 | 0.221 ± 0.024 | 0.714 ± 0.042 | 0.752 ± 0.039 | 1.5 ± 0.24 | 1.4 ± 0.43 | 0.855 (active) |
| CCc1c2c(nc3ccc(OC(=O)N4CCC(N5CCCCC5)CC4)cc13)-c1cc3c(c(=O)n1C2)COC(=O)[C@]3(O)CC.Cl.O.O.O | 1.06 ± 0.25 | 1.41 ± 0.23 | 1.54 ± 0.55 | 0.866 ± 0.042 | 1.35 ± 0.35 | 1.2 ± 0.16 | 0.975 (active) |
| Cc1cc(C)n(C2CC(=O)N(c3ccccc3)C2=O)n1 (stereo not drawn) | 1.04 ± 0.08 | 0.926 ± 0.1 | 1.21 ± 0.2 | 1.05 ± 0.04 | 1.31 ± 0.25 | 1.42 ± 0.21 | 1.02 (active) |
| O=C(c1ccc(Cl)cc1)N(c1ccccc1)C1C=CS(=O)(=O)C1 (stereo not drawn) | 0.99 ± 0.056 | 0.83 ± 0.051 | 0.823 ± 0.049 | 0.814 ± 0.031 | 1.1 ± 0.14 | 1.08 ± 0.2 | 0.981 (active) |
| CCCCCCC1OCC2(CO)C(C)C=C(C)C1C2C (stereo not drawn) | 0.532 ± 0.075 | 0.697 ± 0.082 | 0.716 ± 0.067 | 1.31 ± 0.075 | 1.05 ± 0.17 | 1.21 ± 0.24 | 0.898 (active) |
| CCCCc1ncc(/C=C(\Cc2cccs2)C(=O)O)n1Cc1ccc(C(=O)O)cc1.CS(=O)(=O)O | 1.08 ± 0.081 | 1.11 ± 0.055 | 1.03 ± 0.039 | 0.927 ± 0.062 | 0.973 ± 0.077 | 0.836 ± 0.079 | 1 (active) |
| Nc1nccs1 | 0.948 ± 0.14 | 1.22 ± 0.088 | 0.91 ± 0.055 | 0.89 ± 0.03 | 1.32 ± 0.16 | 1.2 ± 0.09 | 1 (active) |
| CC(NC(=O)C1CCN(S(=O)(=O)N2CCCC2)CC1)c1ccc(F)cc1 (stereo not drawn) | 1.08 ± 0.054 | 1.05 ± 0.082 | 0.928 ± 0.041 | 0.953 ± 0.051 | 1.25 ± 0.085 | 1.09 ± 0.15 | 0.992 (active) |
| O=C(CCCCCN1C(=O)c2cccc3cccc(c23)C1=O)NCCCO | 0.997 ± 0.08 | 0.993 ± 0.064 | 0.919 ± 0.036 | 1.02 ± 0.14 | 1.11 ± 0.053 | 1.08 ± 0.082 | 0.993 (active) |
| C[C@@H]1CCN(C(=O)CC#N)C[C@@H]1N(C)c1ncnc2[nH]ccc12.O=C(O)CC(O)(CC(=O)O)C(=O)O | 1.05 ± 0.29 | 0.628 ± 0.047 | 0.885 ± 0.06 | 0.182 ± 0.0066 | 0.366 ± 0.056 | 0.507 ± 0.1 | 0.603 (inactive) |
| CCC(Oc1ccccc1)C(=O)Nc1cc([N+](=O)[O-])ccc1C (stereo not drawn) | 0.91 ± 0.059 | 0.865 ± 0.073 | 0.987 ± 0.036 | 0.902 ± 0.042 | 0.997 ± 0.11 | 0.973 ± 0.14 | 1 (active) |
| O=C(NC1CC2CCC1C2)c1ccccc1Cl (stereo not drawn) | 0.725 ± 0.064 | 0.801 ± 0.047 | 1.08 ± 0.099 | 0.983 ± 0.049 | 1.35 ± 0.12 | 1.51 ± 0.24 | 1.02 (active) |
| CN1CCN(c2nc(C3=C(c4c[nH]c5ccccc45)C(=O)NC3=O)c3ccccc3n2)CC1 | 0.748 ± 0.034 | 0.961 ± 0.081 | 1.21 ± 0.071 | 0.798 ± 0.041 | 1.14 ± 0.24 | 1.17 ± 0.32 | 0.988 (active) |
| O=C(Nc1ccc(F)c(F)c1)c1ccnc(OCC2CCOCC2)c1 | 1.15 ± 0.07 | 0.969 ± 0.084 | 0.908 ± 0.046 | 0.856 ± 0.051 | 1.16 ± 0.14 | 1.26 ± 0.36 | 0.995 (active) |
| CCCCCCOc1ccc(OC(=O)c2ccc(OC)cc2)cc1 | 0.826 ± 0.073 | 0.856 ± 0.072 | 0.913 ± 0.089 | 0.95 ± 0.037 | 1.37 ± 0.21 | 1.62 ± 0.26 | 1.04 (active) |
| Cl.NC1=NCC2c3ccccc3Cc3ccccc3N12 (stereo not drawn) | 1.03 ± 0.077 | 1.09 ± 0.056 | 1.06 ± 0.077 | 0.898 ± 0.068 | 0.982 ± 0.051 | 0.822 ± 0.11 | 1 (active) |
| CCC(=O)Nc1cccc(NC(=O)c2ccc(F)cc2)c1 | 0.852 ± 0.066 | 0.906 ± 0.12 | 0.977 ± 0.092 | 0.99 ± 0.05 | 1.32 ± 0.092 | 1.39 ± 0.17 | 0.997 (active) |
| CC1(C)CCC2(C(=O)O)CCC3(C)C(=CCC4C5(C)CCC(O)C(C)(C)C5CCC43C)C2C1 (stereo not drawn) | 1.18 ± 0.28 | 1.12 ± 0.088 | 0.942 ± 0.095 | 0.878 ± 0.03 | 1.3 ± 0.18 | 1.24 ± 0.18 | 0.999 (active) |
| CSc1ccc(C(=O)O)s1 | 1.02 ± 0.13 | 1.08 ± 0.09 | 1.03 ± 0.065 | 1.01 ± 0.21 | 1.03 ± 0.059 | 1.03 ± 0.15 | 1.01 (active) |
| COc1nn(C)cc1C(=O)Nc1ccc(C(=O)NCCN2CCOCC2)cc1 | 1.02 ± 0.052 | 1.03 ± 0.083 | 0.893 ± 0.042 | 0.979 ± 0.049 | 1.28 ± 0.096 | 1.13 ± 0.23 | 0.994 (active) |
| CC1=NN(c2ccc(C)c(C)c2)C(=O)/C1=N\Nc1cccc(-c2cccc(C(=O)O)c2)c1O.NCCO.NCCO | 1.63 ± 0.31 | 1.28 ± 0.23 | 1.49 ± 0.14 | 0.601 ± 0.019 | 1.16 ± 0.098 | 1.2 ± 0.11 | 0.861 (active) |
| COc1cccc(O)c1O | 1.72 ± 0.1 | 0.627 ± 0.083 | 0.321 ± 0.013 | 0.479 ± 0.022 | 0.422 ± 0.03 | 0.0889 ± 0.013 | 0.935 (active) |
| CC(=O)NC(NC(C)=O)c1cccc([N+](=O)[O-])c1 | 1.15 ± 0.12 | 1 ± 0.13 | 0.998 ± 0.039 | 0.968 ± 0.043 | 0.99 ± 0.085 | 1.05 ± 0.12 | 0.995 (active) |
